Reference: PubChem BioAssay AID1159580 (chemical genetic matrix, 2015)
“And” between values parts separate entries of the source, which are not always exact repeats. Equal values may be shown once. The whole screen tested about 5,500 compounds, of which about 2,000 (36%) were called active. About 18% were inconclusive and are not listed. No stated cut-off is given here; in the data, active means normalized growth mostly below about 0.91 (no sharp cut-off); inconclusive means no clear call, values can overlap the other calls; inactive means mostly above about 0.92. Some of the results follow.

Test: chemical genetic growth profiling, strain panel (AID 1159580);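 further: tested at 20 µM; growth read once vehicle control cultures reached saturation at 30 °C; 1 = growth at the plate median or of vehicle wells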
Settings: S. cerevisiae deletion strains, growth OD

Measured: normalized growth

NNc1nncc2ccccc12
inactive: locus YAL013W, strain DEP1, stronger effect = lower value 1.01 | locus YAL021C, strain ccr4, stronger effect = lower value 0.991 | locus YAL026C, strain drs2, stronger effect = lower value 0.973 | locus YAL030W, strain snc1, stronger effect = lower value 1 | locus YAL040C, strain CLN3, stronger effect = lower value 0.995 | locus YBL061C, strain skt5, stronger effect = lower value 0.993 | locus YBR009C, strain hhf1, stronger effect = lower value 0.983 | locus YBR021W, strain FUR4, stronger effect = lower value 0.973 | locus YBR023C, strain chs3, stronger effect = lower value 0.986 | locus YBR171W, strain sec66, stronger effect = lower value 0.997 | locus YBR229C, strain ROT2, stronger effect = lower value 1.01 | locus YBR231C, strain swc5, stronger effect = lower value 0.981 | locus YBR279W, strain paf1, stronger effect = lower value 0.996 | locus YCL011C, strain gbp2, stronger effect = lower value 0.973 | locus YCL016C, strain dcc1, stronger effect = lower value 0.969 | locus YCL029C, strain bik1, stronger effect = lower value 1 | locus YCL061C, strain MRC1 (second series), stronger effect = lower value 1 | locus YCL061C, strain MRC1, stronger effect = lower value 0.988 | locus YCL069W, strain vba3, stronger effect = lower value 1 | locus YCR088W, strain abp1, stronger effect = lower value 0.999 | locus YDL005C, strain med2, stronger effect = lower value 0.992 | locus YDL035C, strain GPR1, stronger effect = lower value 1.02 | locus YDL040C, strain nat1, stronger effect = lower value 1.01 | locus YDL074C, strain BRE1, stronger effect = lower value 0.997 | locus YDL101C, strain DUN1, stronger effect = lower value 1 | locus YDL134C, strain PPH21, stronger effect = lower value 1.01 | locus YDL185W, strain tfp1, stronger effect = lower value 0.999 | locus YDL192W, strain arf1, stronger effect = lower value 0.999 | locus YDR001C, strain nth1, stronger effect = lower value 0.997 | locus YDR069C, strain doa4, stronger effect = lower value 1.02 | locus YDR101C, strain arx1, stronger effect = lower value 1.01 | locus YDR137W, strain rgp1, stronger effect = lower value 1.02 | locus YDR150W, strain NUM1, stronger effect = lower value 1 | locus YDR159W, strain sac3, stronger effect = lower value 1.03 | locus YDR162C, strain NBP2, stronger effect = lower value 1.01 | locus YDR195W, strain ref2 1.06 | locus YDR297W, strain sur2, stronger effect = lower value 1.02 | locus YDR318W, strain mcm21, stronger effect = lower value 0.984 | locus YDR334W, strain swr1, stronger effect = lower value 0.986 | locus YDR335W, strain msn5, stronger effect = lower value 1.02 | locus YDR363W, strain ESC2, stronger effect = lower value 0.997 | locus YDR388W, stronger effect = lower value 0.993 | locus YDR392W, strain spt3, stronger effect = lower value 0.878 | locus YDR502C, strain sam2, stronger effect = lower value 0.986 | locus YEL003W, strain gim4, stronger effect = lower value 0.989 | locus YEL037C, strain rad23, stronger effect = lower value 1 | locus YEL061C, strain CIN8 (second series), stronger effect = lower value 1 | locus YEL061C, strain CIN8, stronger effect = lower value 1 | locus YER002W, strain NOP16, stronger effect = lower value 0.995 | locus YER015W, strain faa2, stronger effect = lower value 0.978 | locus YER016W, strain bim1, stronger effect = lower value 1 | locus YER110C, stronger effect = lower value 0.993 | locus YER111C, strain swi4, stronger effect = lower value 0.986 | locus YER155C, strain BEM2 (second series), stronger effect = lower value 0.947 | locus YER155C, strain BEM2, stronger effect = lower value 1.02 | locus YER167W, strain BCK2, stronger effect = lower value 1.01 | locus YFR010W, strain ubp6, stronger effect = lower value 0.985 | locus YGL078C, strain dbp3, stronger effect = lower value 0.999 | locus YGL086W, strain mad1, stronger effect = lower value 0.996 | locus YGL167C, strain pmr1, stronger effect = lower value 0.995 | locus YGL173C, strain kem1, stronger effect = lower value 0.99 | locus YGL227W, strain vid30, stronger effect = lower value 0.999 | locus YGL240W, strain doc1, stronger effect = lower value 1 | locus YGL248W, strain PDE1, stronger effect = lower value 0.99 | locus YGL253W, strain hxk2, stronger effect = lower value 1.01 | locus YGR135W, strain pre9, stronger effect = lower value 0.96 | locus YGR252W, strain gcn5, stronger effect = lower value 0.941 | locus YHR013C, strain ard1, stronger effect = lower value 0.986 | locus YHR027C, strain rpn1, stronger effect = lower value 1 | locus YHR030C, strain SLT2, stronger effect = lower value 1 and 1.02 | locus YHR079C, strain IRE1 (second series), stronger effect = lower value 0.993 | locus YHR079C, strain IRE1, stronger effect = lower value 1.01 | locus YHR094C, strain hxt1, stronger effect = lower value 0.997 | locus YHR129C, strain ARP1, stronger effect = lower value 0.997 | locus YHR142W, strain chs7, stronger effect = lower value 0.997 | locus YHR200W, strain rpn10, stronger effect = lower value 0.997 | locus YIL066C, strain RNR3, stronger effect = lower value 1 | locus YIL073C, strain SPO22, stronger effect = lower value 0.992 | locus YIL125W, strain kgd1, stronger effect = lower value 1.01 | locus YIR030C, strain dcg1, stronger effect = lower value 0.996 | locus YJL092W, strain hpr5, stronger effect = lower value 0.988 | locus YJL095W, strain BCK1 (second series), stronger effect = lower value 0.999 | locus YJL095W, strain BCK1, stronger effect = lower value 0.971 and 0.995 | locus YJL115W, strain asf1, stronger effect = lower value 0.996 | locus YJL129C, strain trk1, stronger effect = lower value 0.994 | locus YJL134W, strain LCB3, stronger effect = lower value 1 | locus YJL154C, strain vps35, stronger effect = lower value 0.998 | locus YJL164C, strain tpk1, stronger effect = lower value 0.993 | locus YJL166W, strain qcr8, stronger effect = lower value 1 | locus YJL168C, strain set2, stronger effect = lower value 0.989 | locus YJL187C, strain SWE1 (second series), stronger effect = lower value 1 | locus YJL187C, strain SWE1, stronger effect = lower value 1.01 | locus YJR043C, strain POL32, stronger effect = lower value 1
